Measurements as given in PubChem BioAssay (NCI).
The panel holds about 83,000 compounds, 20% with a hit somewhere; the sample as a whole holds those more often.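 Growth was measured after 48 h exposure to one concentration of compound in 96-well plates. Values under 10 count as active.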 Unmarked numbers belong to inactive results. Active and inactive are the calls of the source.

Legend:
Assay in all cases: NCI-60 one-dose screen, 48 h (100 = growth as untreated, 0 = no growth, -100 = all killed)
Conditions in all cases: 10 µM unless noted
SR leukemia = tested on: SR leukemia
RPMI-8226 leukemia = tested on: RPMI-8226 leukemia
OVCAR-8 ovarian = tested on: OVCAR-8 ovarian
OVCAR-5 ovarian = tested on: OVCAR-5 ovarian
OVCAR-4 ovarian = tested on: OVCAR-4 ovarian
SK-OV-3 ovarian = tested on: SK-OV-3 ovarian
IGROV1 ovarian = tested on: IGROV1 ovarian
OVCAR-3 ovarian = tested on: OVCAR-3 ovarian
HS 578T breast = tested on: HS 578T breast
NCI/ADR-RES ovarian = tested on: NCI/ADR-RES ovarian
T-47D breast = tested on: T-47D breast
BT-549 breast = tested on: BT-549 breast
MDA-MB-435 melanoma = tested on: MDA-MB-435 melanoma
MCF7 breast = tested on: MCF7 breast
HCT-116 colon = tested on: HCT-116 colon
HCC-2998 colon = tested on: HCC-2998 colon
KM12 colon = tested on: KM12 colon
MDA-MB-468 breast = tested on: MDA-MB-468 breast
SW-620 colon = tested on: SW-620 colon

CC(C)C[C@H](NC(=O)CNC(=O)C[C@H]1O[C@@H]2OC3(C)CC[C@H]4[C@H](C)CC[C@@H]([C@H]1C)[C@@]24O3)B(O)O
growth (SR leukemia): 9.06% (active)
growth (RPMI-8226 leukemia): -11% (active)
growth (OVCAR-8 ovarian): 4.17% (active)
growth (OVCAR-5 ovarian): -32.6% (active)
growth (OVCAR-4 ovarian): 18.9%
growth (SK-OV-3 ovarian): 25.7%
growth (IGROV1 ovarian): 10.7%
growth (OVCAR-3 ovarian): -33.1% (active)
growth (HS 578T breast): -5.03% (active)
growth (NCI/ADR-RES ovarian): 92.6%
growth (T-47D breast): -30.8% (active)
growth (BT-549 breast): -87% (active)
growth (MDA-MB-435 melanoma): -71.1% (active)
growth (MCF7 breast): 20.3%
growth (HCT-116 colon): -67.2% (active)
growth (HCC-2998 colon): -94.5% (active)
growth (KM12 colon): -24.4% (active)
growth (MDA-MB-468 breast): -58.4% (active)

Nc1ccc(-c2ccc3ncnc(N4CCc5cc(F)c(Cl)cc54)c3c2)cn1
growth (SR leukemia): 0.174% (active)
growth (RPMI-8226 leukemia): 6.22% (active)
growth (OVCAR-8 ovarian): 42.5%
growth (OVCAR-5 ovarian): 20.6%
growth (OVCAR-4 ovarian): 34.6%
growth (SK-OV-3 ovarian): 1.92% (active)
growth (IGROV1 ovarian): -46% (active)
growth (OVCAR-3 ovarian): 4.61% (active)
growth (HS 578T breast): -15.8% (active)
growth (NCI/ADR-RES ovarian): 30%
growth (T-47D breast): 10.7%
growth (BT-549 breast): -9.19% (active)
growth (MDA-MB-435 melanoma): 28%
growth (MCF7 breast): 8.53% (active)
growth (HCT-116 colon): -52.9% (active)
growth (HCC-2998 colon): 38.2%
growth (KM12 colon): 35.6%
growth (MDA-MB-468 breast): -78% (active)

COc1ccc2[nH]cc(-c3cc(N)n4nc(-c5c[nH]c6ccccc56)cc4n3)c2c1
growth (SR leukemia): 11.1%
growth (RPMI-8226 leukemia): -11.5% (active)
growth (OVCAR-8 ovarian): -43.9% (active)
growth (OVCAR-5 ovarian): 7.37% (active)
growth (OVCAR-4 ovarian): 30.9%
growth (SK-OV-3 ovarian): 3.49% (active)
growth (IGROV1 ovarian): 16%
growth (OVCAR-3 ovarian): 14.6%
growth (HS 578T breast): 37.2%
growth (NCI/ADR-RES ovarian): 27.7%
growth (T-47D breast): -21.8% (active)
growth (MDA-MB-435 melanoma): -79% (active)
growth (SW-620 colon): -70.4% (active)
growth (MCF7 breast): -81.6% (active)
growth (HCT-116 colon): -82.1% (active)
growth (HCC-2998 colon): -76.2% (active)
growth (KM12 colon): -48.8% (active)

CC(=O)c1c2c(c3ccc4c5ccccc5ccc4n13)C(=O)c1ccccc1C2=O
growth (SR leukemia): 77.4%
growth (RPMI-8226 leukemia): 101%
growth (OVCAR-8 ovarian): 89.2%
growth (OVCAR-5 ovarian): 115%
growth (OVCAR-4 ovarian): 85.4%
growth (SK-OV-3 ovarian): 97.1%
growth (IGROV1 ovarian): 84.5%
growth (OVCAR-3 ovarian): 108%
growth (HS 578T breast): 82.2%
growth (NCI/ADR-RES ovarian): 96.3%
growth (T-47D breast): 92.5%
growth (BT-549 breast): 113%
growth (MDA-MB-435 melanoma): 98.3%
growth (MCF7 breast): 58%
growth (HCT-116 colon): 102%
growth (HCC-2998 colon): 94.3%
growth (KM12 colon): 85.8%
growth (MDA-MB-468 breast): 84.2%

Cn1cc(-c2cc(N)n3nc(-c4c[nH]c5ccccc45)cc3n2)c2cc(Br)ccc21
growth (SR leukemia): 13.6%
growth (RPMI-8226 leukemia): -9.12% (active)
growth (OVCAR-8 ovarian): -63.7% (active)
growth (OVCAR-5 ovarian): -57.1% (active)
growth (OVCAR-4 ovarian): -40.6% (active)
growth (SK-OV-3 ovarian): -60% (active)
growth (IGROV1 ovarian): -70.6% (active)
growth (OVCAR-3 ovarian): -48% (active)
growth (HS 578T breast): -29.9% (active)
growth (NCI/ADR-RES ovarian): -18.4% (active)
growth (T-47D breast): -82.7% (active)
growth (BT-549 breast): -58% (active)
growth (MDA-MB-435 melanoma): -79% (active)
growth (MCF7 breast): -73.9% (active)
growth (HCT-116 colon): -77.7% (active)
growth (HCC-2998 colon): -77% (active)
growth (KM12 colon): -79.3% (active)
growth (MDA-MB-468 breast): -80.8% (active)

Clc1ccc(CNc2nc(SCCN3CCOCC3)nc3c2cnn3CC(Cl)c2ccc(Br)cc2)cc1 (stereo not drawn)
growth (SR leukemia): -14.9% (active)
growth (RPMI-8226 leukemia): 1.89% (active)
growth (OVCAR-8 ovarian): 44.3%
growth (OVCAR-5 ovarian): 75.5%
growth (OVCAR-4 ovarian): 44.6%
growth (SK-OV-3 ovarian): 62.5%
growth (IGROV1 ovarian): 67.9%
growth (OVCAR-3 ovarian): 56.5%
growth (HS 578T breast): 49.4%
growth (NCI/ADR-RES ovarian): 34.5%
growth (T-47D breast): 22.4%
growth (MDA-MB-435 melanoma): 27.6%
growth (SW-620 colon): 19.2%
growth (MCF7 breast): 10.1%
growth (HCT-116 colon): 22.7%
growth (HCC-2998 colon): 30.9%
growth (KM12 colon): 28%
growth (MDA-MB-468 breast): 39.9%

N#Cc1cc(-c2ccnc(Nc3ccc(N4CCN(C5COC5)CC4)cc3)n2)ccc1N1CCCC1
growth (SR leukemia): 23%
growth (RPMI-8226 leukemia): 36.6%
growth (OVCAR-8 ovarian): 79.5%
growth (OVCAR-5 ovarian): 93.5%
growth (OVCAR-4 ovarian): 43.9%
growth (SK-OV-3 ovarian): 52.8%
growth (IGROV1 ovarian): 55.3%
growth (OVCAR-3 ovarian): 94.5%
growth (HS 578T breast): 21.6%
growth (NCI/ADR-RES ovarian): 92.2%
growth (T-47D breast): 91%
growth (BT-549 breast): 34.1%
growth (MDA-MB-435 melanoma): 66.9%
growth (MCF7 breast): 85.8%
growth (HCT-116 colon): 49%
growth (HCC-2998 colon): 75.4%
growth (KM12 colon): 83.2%
growth (MDA-MB-468 breast): 38.8%

COC(=O)c1c(C(=O)OC)c2ccc3c4ccccc4ccc3n2c1C(=O)OC
growth (SR leukemia): 94.6%
growth (RPMI-8226 leukemia): 104%
growth (OVCAR-8 ovarian): 107%
growth (OVCAR-5 ovarian): 106%
growth (OVCAR-4 ovarian): 100%
growth (SK-OV-3 ovarian): 109%
growth (IGROV1 ovarian): 114%
growth (OVCAR-3 ovarian): 75.8%
growth (HS 578T breast): 92.7%
growth (NCI/ADR-RES ovarian): 112%
growth (T-47D breast): 93.7%
growth (MDA-MB-435 melanoma): 98.7%
growth (SW-620 colon): 111%
growth (MCF7 breast): 85.4%
growth (HCT-116 colon): 97.7%
growth (HCC-2998 colon): 107%
growth (KM12 colon): 103%
growth (MDA-MB-468 breast): 89.6%
